40 sequences from the supplement of paper PMC6555819 can be followed below.

The test system of one assay is PPARg DBDmut:RXRa IVT, anti-PPARg (DBD mutation: PPARg1 K132A/R137A, NR concentration 270 nM, RXRa partner concentration 90 nM). The assay is described as follows: PBM binding z-score (relative to random genomic background probes); higher = stronger binding; sequences stand for … in GC…GCGATTGACAGCGTAGAATGAAGG
In outline:
(§1)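 For binding z-scores, the reference was random background probes on custom Agilent 4×180K protein-binding microarrays. These arrays were incubated 1 h with ligand-free nuclear receptor dimers in PBS pH 7.4, 2% milk, 0.02% Triton X-100, 1 mM DTT, 0.2 mg/mL BSA and 0.4 mg/ml salmon testes DNA. Fluorescence was scanned after antibody detection of each partner (one per run) and regression-normalized.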
For GCTCGGAGGACAAGGTCAAAGCTTTGTCCGTAGA, the PBM binding z-score was -1.59.

Turning to GCTAGTTGGTCAGTAAAAGGCCACACACCGGTCG, the PBM binding z-score was -0.775.

CCTTACGGGTCACTGACCGGTTATAGCATTTGGA displayed a PBM binding z-score of 1.44.

Sequence CCTACTGGGCCACGAAGGGTCATTGATTCAGTGA came in with a PBM binding z-score of -0.0977.

The sequence AGAATGAGGGCACGCTGAGTTGATAGCAGAGTAG yielded a PBM binding z-score of 1.66.

Take GCTAACAGGCCATTTGGGTCACTCAATGACGGGC: the PBM binding z-score was -0.246.

TCGAGTAGGTTAGCGGCATTCAGAATGGCGTCGA registered a PBM binding z-score of -1.28.

The sequence TATACAGGGTTAAAGGCCAGAGTACGAATGTCGA yielded a PBM binding z-score of 1.23.

For CGAACTAGGTCTTCCAGGACAGTGAATACATTGA, the PBM binding z-score amounted to 0.439.

Sequence TTACCAAGGTGAGCTGAAGTCGTTGATCCAACTC displayed a PBM binding z-score of -0.768.

CGTGCAAGGTCAAGGTCAGTGAAAGAGACTCGAA: the PBM binding z-score stood at 1.6.

CCGAGTAGGTTATGGGGCAATCAGGCAACGGTGA had a PBM binding z-score of -0.0155.

For the sequence GCAGACGGGTGAAACGCAGGTAACTCAGGGTGGC, the PBM binding z-score was -1.33.

Regarding TATAGAGGGTCAAAGGCCAGAGTACGAATGTCGA, the PBM binding z-score stood at 0.901.

Take GATACAGGGTCAGCTATAGGCCAGAGTATGGAAA: the PBM binding z-score was 0.261.

Regarding ATCTCTAGGTAAGACTCAGTTCAGGGAAGAACGC, the PBM binding z-score is 1.12.

The sequence AATACAGGGTCATCGTAGGCCTGAGTACGCACAG gave a PBM binding z-score of 1.77.

Sequence TCTTGTAGATCACAGGTTAAGAAAGCCGAAGCCT came in with a PBM binding z-score of 0.9.

A further assay has as its system PPARg DBDmut IVT, anti-PPARg (DBD mutation: PPARg1 K132A/R137A, NR concentration 270 nM). The description is as above. In outline:
as §1
CCTTGCGGGTCACGAGGTTATAGCACGACGAGCG had a PBM binding z-score of 2.14.

In turn, TCGAGTAGGTTACCAATGGGGCTTTCAGCTTTCT displayed a PBM binding z-score of 0.0286.

Take CGTCCAAGGACAAGGTCAGTGAAAGAGACTCGAA: the PBM binding z-score was -1.03.

For the sequence ATCTCTAGGTAAGACTCAGTTCAGAGAAGAACGC, the PBM binding z-score came out at 0.9.

As for TCTTGTAGATCAACAGGAGGTTAAGAAAGATCGA, the PBM binding z-score stood at 0.445.

For CCAGACAGGTGAGAAGGTAACTCAACCTCGATTA, the PBM binding z-score was -0.571.

In turn, CTACCAAGGTGAGCAAGGTCGTTGATTACTATTC gave a PBM binding z-score of -0.00619.

The sequence AGTCAAAGTACACTAGGTAACGTAAGATTCAGCT displayed a PBM binding z-score of 0.545.

As for CGAACTAGGTCAGAAAAGGACAGTGAAGGATGAT, the PBM binding z-score amounted to 1.47.

On to TCATATAGGTAAATGCTAGCTGAAAGTCCGATCT, for which the PBM binding z-score turned out to be 1.15.

In the case of TTACTAAGGTGAGCTGAGGTCGTTGATCCAACTC, the PBM binding z-score came to 0.0653.

For ACTAGCAGGCCAAGTTTGGGTTACTCAAACAAAG, the PBM binding z-score was -0.888.

With TTACCAAGGTGAGCTGAGGACGTTGATCCAACTC, the PBM binding z-score is -0.329.

ATCTCTAGGTAAAAGTTCAATGAATCCCGAGGAT yielded a PBM binding z-score of 1.61.

GTACCAAGGTGAATGGGTCGTTGATGAGTAGGCG showed a PBM binding z-score of -0.57.

In turn, CAGCCTAGGTCAGGGCCAGTATCGGAGGAACGTT returned a PBM binding z-score of -1.35.

As for CAAACTAGGTCAGGAGGTCAAAGTCCGCTTCCCG, the PBM binding z-score worked out at 1.18.

Sequence TAGCCTAGGTCATTCGGGCCAGTATAGTGTCGGC had a PBM binding z-score of -0.745.

ACAGACAGGCGAGTGAAGGTAACTCAGCTGGACG came in with a PBM binding z-score of -0.29.

On to GGAACCAGGGCATTCGAGTTGATAGCATGGCGAT, for which the PBM binding z-score worked out at 0.956.

ATATGTAGGTTATCGGGTCAGTCAGTTTGCGCAT yielded a PBM binding z-score of 2.31.

For CCTTACGGGTCACTGACAGGTTATATCATTTGGA, the PBM binding z-score is 0.355.

With GCTCGGAGGACAAGGTCAAAGCTTTGTCCGTAGA, the PBM binding z-score is -1.02.

GCTAGTTGGTCAGTAAAAGGCCACACACCGGTCG came in with a PBM binding z-score of -1.15.

The sequence CCTTACGGGTCACTGACCGGTTATAGCATTTGGA gave a PBM binding z-score of -0.432.

Consider CCTACTGGGCCACGAAGGGTCATTGATTCAGTGA, for which the PBM binding z-score is -1.2.

For AGAATGAGGGCACGCTGAGTTGATAGCAGAGTAG, the PBM binding z-score came out at 0.551.

In the case of GCTAACAGGCCATTTGGGTCACTCAATGACGGGC, the PBM binding z-score is -0.627.

Sequence TCGAGTAGGTTAGCGGCATTCAGAATGGCGTCGA registered a PBM binding z-score of -0.893.

For the sequence TATACAGGGTTAAAGGCCAGAGTACGAATGTCGA, the PBM binding z-score amounted to 1.68.

As for CGAACTAGGTCTTCCAGGACAGTGAATACATTGA, the PBM binding z-score worked out at 0.129.

TTACCAAGGTGAGCTGAAGTCGTTGATCCAACTC: the PBM binding z-score was -0.947.

Sequence CGTGCAAGGTCAAGGTCAGTGAAAGAGACTCGAA had a PBM binding z-score of -0.363.

CCGAGTAGGTTATGGGGCAATCAGGCAACGGTGA came in with a PBM binding z-score of -0.785.

In the case of GCAGACGGGTGAAACGCAGGTAACTCAGGGTGGC, the PBM binding z-score was -0.958.

Turning to TATAGAGGGTCAAAGGCCAGAGTACGAATGTCGA, the PBM binding z-score was determined as 0.741.

GATACAGGGTCAGCTATAGGCCAGAGTATGGAAA came in with a PBM binding z-score of 0.123.

ATCTCTAGGTAAGACTCAGTTCAGGGAAGAACGC registered a PBM binding z-score of 0.798.

In turn, AATACAGGGTCATCGTAGGCCTGAGTACGCACAG displayed a PBM binding z-score of 1.33.

For the sequence TCTTGTAGATCACAGGTTAAGAAAGCCGAAGCCT, the PBM binding z-score came out at 0.0684.

Another assay deals with PPARg homodimer (NR concentration 180 nM). The description is as above. In outline:
as §1
With CCTTGCGGGTCACGAGGTTATAGCACGACGAGCG, the PBM binding z-score worked out at 3.48.

TCGAGTAGGTTACCAATGGGGCTTTCAGCTTTCT registered a PBM binding z-score of -0.411.

The sequence CGTCCAAGGACAAGGTCAGTGAAAGAGACTCGAA came in with a PBM binding z-score of 1.03.

ATCTCTAGGTAAGACTCAGTTCAGAGAAGAACGC registered a PBM binding z-score of 1.02.

TCTTGTAGATCAACAGGAGGTTAAGAAAGATCGA returned a PBM binding z-score of 0.0227.

CCAGACAGGTGAGAAGGTAACTCAACCTCGATTA showed a PBM binding z-score of 1.06.

CTACCAAGGTGAGCAAGGTCGTTGATTACTATTC: the PBM binding z-score came out at 0.031.

AGTCAAAGTACACTAGGTAACGTAAGATTCAGCT registered a PBM binding z-score of -0.165.

With CGAACTAGGTCAGAAAAGGACAGTGAAGGATGAT, the PBM binding z-score was determined as 1.15.

With TCATATAGGTAAATGCTAGCTGAAAGTCCGATCT, the PBM binding z-score was found to be 0.314.

On to TTACTAAGGTGAGCTGAGGTCGTTGATCCAACTC, for which the PBM binding z-score turned out to be 0.306.

On to ACTAGCAGGCCAAGTTTGGGTTACTCAAACAAAG, for which the PBM binding z-score is -0.611.

In turn, TTACCAAGGTGAGCTGAGGACGTTGATCCAACTC registered a PBM binding z-score of -0.722.

Turning to ATCTCTAGGTAAAAGTTCAATGAATCCCGAGGAT, the PBM binding z-score came out at 2.08.

GTACCAAGGTGAATGGGTCGTTGATGAGTAGGCG: the PBM binding z-score was found to be 1.22.

In turn, CAGCCTAGGTCAGGGCCAGTATCGGAGGAACGTT registered a PBM binding z-score of 0.632.

Take CAAACTAGGTCAGGAGGTCAAAGTCCGCTTCCCG: the PBM binding z-score came out at 6.

Consider TAGCCTAGGTCATTCGGGCCAGTATAGTGTCGGC, for which the PBM binding z-score is 0.969.

With ACAGACAGGCGAGTGAAGGTAACTCAGCTGGACG, the PBM binding z-score worked out at 0.0641.

The sequence GGAACCAGGGCATTCGAGTTGATAGCATGGCGAT gave a PBM binding z-score of 1.01.

In the case of ATATGTAGGTTATCGGGTCAGTCAGTTTGCGCAT, the PBM binding z-score was determined as 2.57.

CCTTACGGGTCACTGACAGGTTATATCATTTGGA gave a PBM binding z-score of 2.85.

GCTCGGAGGACAAGGTCAAAGCTTTGTCCGTAGA showed a PBM binding z-score of 1.34.

GCTAGTTGGTCAGTAAAAGGCCACACACCGGTCG displayed a PBM binding z-score of 0.58.

In turn, CCTTACGGGTCACTGACCGGTTATAGCATTTGGA showed a PBM binding z-score of 2.45.

The sequence CCTACTGGGCCACGAAGGGTCATTGATTCAGTGA showed a PBM binding z-score of 1.51.

The sequence AGAATGAGGGCACGCTGAGTTGATAGCAGAGTAG registered a PBM binding z-score of 0.535.

GCTAACAGGCCATTTGGGTCACTCAATGACGGGC came in with a PBM binding z-score of 0.24.

As for TCGAGTAGGTTAGCGGCATTCAGAATGGCGTCGA, the PBM binding z-score was -1.05.

With TATACAGGGTTAAAGGCCAGAGTACGAATGTCGA, the PBM binding z-score is 1.75.

CGAACTAGGTCTTCCAGGACAGTGAATACATTGA registered a PBM binding z-score of -0.375.

In turn, TTACCAAGGTGAGCTGAAGTCGTTGATCCAACTC yielded a PBM binding z-score of -0.94.

Take CGTGCAAGGTCAAGGTCAGTGAAAGAGACTCGAA: the PBM binding z-score came out at 4.25.

In turn, CCGAGTAGGTTATGGGGCAATCAGGCAACGGTGA returned a PBM binding z-score of 0.948.

In turn, GCAGACGGGTGAAACGCAGGTAACTCAGGGTGGC registered a PBM binding z-score of -0.685.

TATAGAGGGTCAAAGGCCAGAGTACGAATGTCGA: the PBM binding z-score is 2.2.

Regarding GATACAGGGTCAGCTATAGGCCAGAGTATGGAAA, the PBM binding z-score worked out at 1.68.

ATCTCTAGGTAAGACTCAGTTCAGGGAAGAACGC showed a PBM binding z-score of 0.913.

Sequence AATACAGGGTCATCGTAGGCCTGAGTACGCACAG gave a PBM binding z-score of 2.11.

In turn, TCTTGTAGATCACAGGTTAAGAAAGCCGAAGCCT registered a PBM binding z-score of 0.447.
